Results from PubChem BioAssay AID1159580 (chemical genetic matrix, 2015).
The campaign covered roughly 5,500 compounds. About 2,000 (36%) were called active. Another 18% or so got no clear call; they are omitted. Cut-off read from the data, not from the text of the source: active = normalized growth mostly below about 0.91 (no sharp cut-off); inconclusive = no clear call, values can overlap the other calls; inactive = mostly above about 0.92. The list shows a part of the results.

Test: chemical genetic growth profiling, strain panel (AID 1159580);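 note: tested at 20 µM; growth read once vehicle control cultures reached saturation at 30 °C; 1 = growth at the plate median or of vehicle wells; lower values mean less growth of the strain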
Details: S. cerevisiae deletion strains, growth OD
[1] = locus YAL013W, strain DEP1, hits give low values
[2] = locus YBR229C, strain ROT2, hits give low values
[3] = locus YDL101C, strain DUN1, hits give low values
[4] = locus YEL061C, strain CIN8, hits give low values
[5] = locus YHR030C, strain SLT2, hits give low values
[6] = locus YJR043C, strain POL32, hits give low values
[7] = locus YKL190W, strain CNB1, hits give low values
[8] = locus YLR039C, strain RIC1, hits give low values
[9] = locus YLR262C, strain YPT6, hits give low values
[10] = locus YMR307W, strain GAS1, hits give low values
[11] = locus YNL128W, strain TEP1, hits give low values
[12] = locus YNL153C, strain GIM3, hits give low values
[13] = locus YNL322C, strain KRE1, hits give low values
[14] = locus YPL055C, strain LGE1, hits give low values
[15] = locus YAL040C, strain CLN3, hits give low values
[16] = locus YCL061C, strain MRC1 (second series), hits give low values
[17] = locus YDR150W, strain NUM1, hits give low values
[18] = locus YDR363W, strain ESC2, hits give low values
[19] = locus YER002W, strain NOP16, hits give low values
[20] = locus YGR078C, strain PAC10, hits give low values
[21] = locus YGR229C, strain SMI1, hits give low values
[22] = locus YJR075W, strain HOC1, hits give low values
[23] = locus YMR263W, strain SAP30, hits give low values
[24] = locus YNL175C, strain NOP13, hits give low values
[25] = locus YNL197C, strain WHI3, hits give low values
[26] = locus YNL224C, strain SQS1, hits give low values
[27] = locus YOR083W, strain WHI5 (second series), hits give low values
[28] = locus YPL241C, strain CIN2, hits give low values

Measured: normalized growth

CC1=CC(=O)C2=C(C)CC[C@@H]3[C@H](OC(=O)[C@H]3C)[C@@H]12
inactive: [1] 1 | locus YBR021W, strain FUR4, hits give low values 0.965 | [2] 0.987 | locus YCL029C, strain bik1, hits give low values 0.975 | locus YDL035C, strain GPR1, hits give low values 0.998 | locus YDL074C, strain BRE1, hits give low values 0.986 | [3] 0.995 | locus YDL185W, strain tfp1, hits give low values 0.978 | locus YDL192W, strain arf1, hits give low values 1.01 | locus YDR101C, strain arx1, hits give low values 0.981 | locus YDR162C, strain NBP2, hits give low values 1.01 | locus YDR318W, strain mcm21, hits give low values 1 | locus YDR388W, hits give low values 0.981 | locus YDR502C, strain sam2, hits give low values 0.983 | [4] 0.997 | locus YER110C, hits give low values 0.979 | locus YER155C, strain BEM2, hits give low values 0.987 | locus YER167W, strain BCK2, hits give low values 0.992 | locus YGL078C, strain dbp3, hits give low values 0.977 | locus YGL086W, strain mad1, hits give low values 0.979 | locus YGL248W, strain PDE1, hits give low values 1.01 | locus YGR135W, strain pre9, hits give low values 0.997 | locus YGR252W, strain gcn5, hits give low values 1.07 | [5] 0.99 | locus YHR079C, strain IRE1 (second series), hits give low values 0.985 | locus YHR094C, strain hxt1, hits give low values 0.991 | locus YHR129C, strain ARP1, hits give low values 0.997 | locus YHR200W, strain rpn10, hits give low values 0.998 | locus YIL066C, strain RNR3, hits give low values 0.999 | locus YIL073C, strain SPO22, hits give low values 0.99 | locus YIL125W, strain kgd1, hits give low values 0.986 | locus YIR030C, strain dcg1, hits give low values 0.985 | locus YJL095W, strain BCK1, hits give low values 1.04 | locus YJL134W, strain LCB3, hits give low values 0.992 | locus YJL168C, strain set2, hits give low values 0.984 | locus YJL187C, strain SWE1 (second series), hits give low values 1.01 | [6] 1.01 | locus YKL009W, strain mrt4, hits give low values 1 | locus YKL068W, hits give low values 0.985 | locus YKL085W, strain MDH1 (second series), hits give low values 0.995 | locus YKL085W, strain MDH1, hits give low values 0.995 | [7] 1.01 | locus YKR001C, strain vps1, hits give low values 0.965 | [8] 1.02 | locus YLR058C, strain SHM2, hits give low values 1 | locus YLR102C, strain apc9, hits give low values 0.981 | [9] 1.01 | locus YLR268W, strain sec22, hits give low values 0.976 | locus YLR330W, strain CHS5, hits give low values 0.993 | locus YLR342W, strain FKS1 (second series), hits give low values 0.989 | locus YLR371W, strain rom2, hits give low values 0.959 | locus YLR418C, strain cdc73, hits give low values 1.01 | locus YML016C, strain PPZ1, hits give low values 0.99 | locus YML032C, strain rad52, hits give low values 1.01 | locus YML124C, strain tub3, hits give low values 0.989 | locus YMR078C, strain ctf18, hits give low values 1 | locus YMR223W, strain ubp8, hits give low values 1.03 | [10] 1 | locus YNL067W, strain RPL9B, hits give low values 1.02 | [11] 0.984 | [12] 1.01 | locus YNL233W, strain BNI4, hits give low values 1 | locus YNL250W, strain rad50, hits give low values 0.995 | locus YNL271C, strain bni1, hits give low values 0.984 | locus YNL298W, strain CLA4, hits give low values 0.99 | locus YNL307C, strain MCK1, hits give low values 0.971 | [13] 1 | locus YNR052C, strain pop2, hits give low values 0.996 | locus YOL012C, strain htz1 0.989 | locus YOL147C, strain pex11, hits give low values 0.987 | locus YOR061W, strain CKA2, hits give low values 0.992 | locus YOR069W, strain VPS5, hits give low values 0.986 | locus YOR136W, strain idh2, hits give low values 0.971 | locus YOR144C, strain elg1, hits give low values 0.988 | locus YOR184W, strain ser1, hits give low values 0.974 | locus YOR316C, strain cot1, hits give low values 0.984 | [14] 0.999 | locus YPR119W, strain clb2, hits give low values 1 | locus YPR141C, strain kar3, hits give low values 0.98 | locus YPR163C, strain tif3, hits give low values 0.978 | locus YPR167C, strain met16, hits give low values 1.02 | strain wtn01, hits give low values 0.971

N#C/C(=C\c1ccc(O)c(O)c1)C(=O)NCCc1ccccc1
inactive: [15] 0.986 | [16] 0.987 | [17] 0.988 | [18] 1 | [19] 0.995 | [20] 1.01 | [21] 0.952 | [22] 0.99 | [23] 1 | [10] 1.01 | [11] 0.999 | [24] 1 | [25] 1 | [26] 0.998 | [13] 1 | [27] 0.994 | [28] 0.996

N#C/C(=C/c1ccc(O)c(O)c1)C(N)=S
inactive: [1] 0.959 | [15] 0.973 | [16] 0.997 | [19] 0.995 | [20] 0.995 | [21] 0.972 | [23] 0.956 | [10] 1 | [12] 0.988 | [24] 0.977 | [25] 0.98 | [26] 0.985 | [27] 0.958 | [28] 0.975
active: [18] 0.73

N#C/C(=C\c1ccc(O)c(O)c1)C(=O)c1ccc(O)c(O)c1
inactive: [15] 1 | [16] 0.995 | [17] 0.997 | [18] 0.994 | [19] 1.02 | [20] 0.99 | [21] 1.03 | [10] 0.99 | [12] 1.04 | [24] 0.961 | [25] 0.994 | [26] 1 | [13] 0.99 | [27] 0.999 | [28] 0.991

N#CC(C#N)=Cc1cc(O)c(O)c(O)c1
inactive: [15] 0.951 | [16] 0.998 | [17] 0.988 | [18] 1 | [19] 0.996 | [21] 0.97 | [23] 0.996 | [10] 0.995 | [11] 0.986 | [12] 0.975 | [24] 1.01 | [25] 1.01 | [26] 0.999 | [27] 0.995 | [28] 0.999

COc1cc(/C=C(\C#N)C(=O)c2ccc(O)c(O)c2)cc(I)c1O
inactive: [1] 1.02 | [15] 1.03 | [16] 1.02 | [18] 1.02 | [19] 1 | [21] 0.971 | [23] 1.02 | [10] 1.03 | [11] 1.01 | [12] 1.02 | [24] 0.984 | [25] 1.04 | [26] 1 | [13] 1.03 | [27] 1.02

COc1cc(C=C(C#N)C#N)cc(O)c1O
inactive: [1] 1.01 | [15] 0.941 | [16] 0.979 | [18] 0.997 | [19] 1 | [20] 0.982 | [23] 0.993 | [10] 0.993 | [11] 0.968 | [24] 0.972 | [25] 0.978 | [26] 0.969 | [27] 0.997 | [14] 1.01

N#CC(C#N)=Cc1ccc(O)c(O)c1
inactive: [1] 1 | [15] 1.01 | [16] 1 | [17] 0.998 | [18] 1.02 | [19] 0.992 | [21] 0.982 | [22] 0.959 | [10] 0.988 | [24] 0.998 | [25] 0.995 | [26] 0.998 | [27] 1.03

N#C/C(=C\c1ccc(O)c(O)c1)C(=O)NCCCNC(=O)/C(C#N)=C/c1ccc(O)c(O)c1
active: [21] 0.758
inactive: [15] 0.994 | [16] 1.01 | [18] 0.999 | [19] 0.987 | [20] 0.992 | [10] 0.982 | [24] 1.01 | [25] 0.988 | [26] 1 | [13] 0.981 | [27] 1.01 | [28] 0.997

CC(C)(C)c1cc(C=C(C#N)C#N)cc(C(C)(C)C)c1O
inactive: [15] 0.965 | [16] 1.01 | [17] 1.01 | [18] 1.03 | [19] 1.02 | [21] 1.02 | [10] 0.999 | [11] 0.973 | [12] 0.821 | [24] 0.943 | [26] 0.931 | [28] 1
active: [25] 0.884 | [27] 0.85

COc1cc(/C=C(\C#N)C(N)=S)cc(OC)c1OC
inactive: [1] 0.979 | [2] 1.02 | locus YCL061C, strain MRC1, hits give low values 1 | [3] 0.943 | locus YDL134C, strain PPH21, hits give low values 0.943 | [17] 0.961 | [20] 0.977 | locus YHR087W, strain rtc3, hits give low values 0.986 | locus YJL187C, strain SWE1, hits give low values 0.942 | [6] 0.986 | [22] 0.983 | [8] 0.854 | locus YLR058C, strain SHM2 (second series), hits give low values 1.01 | [9] 0.832 | locus YMR219W, strain ESC1, hits give low values 1.02 | [23] 0.982 | [10] 1.15 | [12] 0.989 | locus YNL298W, strain CLA4 (second series), hits give low values 0.886 | [13] 0.987 | [14] 0.966 | locus YPR135W, strain CTF4, hits give low values 0.756
active: [4] 0.674 | [5] 0.476 | [7] 0.71 | locus YLR085C, strain ARP6, hits give low values 0.377 | locus YML094W, strain GIM5, hits give low values 0.86 | locus YNR030W, strain Alg12, hits give low values 0.761 | [28] 0.558

N#C/C(=C\c1ccc(O)c(O)c1)C(=O)NCCCc1ccccc1
inactive: [15] 0.98 | [16] 1 | [17] 0.991 | [18] 1.01 | [19] 0.993 | [20] 1 | [21] 0.941 | [10] 0.996 | [11] 0.996 | [24] 0.998 | [25] 1.01 | [26] 1 | [13] 1 | [27] 1.01 | [14] 0.991
